Activity calls are given as the source filed them.
experiment: E. coli growth modulation, two-sided OD650, primary screen, E. coli filamentation project, strain DRC41, 24 h (AID 1093); conditions: OD650, 24 h, higher = more signal, called active from +8 up or from −8 down;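 note: MC1000 strain lacking acrAB efflux and sulA so SOS filamentation is blocked; test concentration not given here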

z-score, inactive:
COCCOC(=O)N1C(=O)[C@@]2(c3cc(C#CCCO)ccc31)[C@H](c1ccc(O)cc1)N1[C@H](c3ccccc3)[C@H](c3ccccc3)OC(=O)[C@H]1[C@@H]2C(=O)N1CCc2cc(OC)c(OC)cc2C1 -0.617
Cc1ccc(S[C@]2(C(=O)NC3CC3)CC(=O)N(Cc3cc(C(F)(F)F)cc(C(F)(F)F)c3)[C@@H]2c2ccc(CO)cc2I)cc1 0.545
C[N+](C)(C)CCCC[C@@H]1NC(=O)[C@H]2C[C@@H](C(=O)NCCCCCNC(=O)CS)[C@@H](c3ccc(O)cc3)N2C1=O 1.42
CC[C@H](C)C(=O)O[C@H]1CC[C@]2(C)C3=C(CCC2C1(C)C)[C@]1(C)CC[C@H]([C@H](C)CCCC(C)C)[C@@]1(C)CC3 (stereo not given in full) 2.24
COCCOC(=O)N1C(=O)[C@@]2(c3cc(C#CCC(C(=O)OC)C(=O)OC)ccc31)[C@H](C(=O)N1CCCCCCC1)[C@H]1C(=O)O[C@H](c3ccccc3)[C@H](c3ccccc3)N1[C@@H]2c1ccccc1OCCO 0.858
C=CCOC(=O)[C@H]1[C@@H]2C(=O)O[C@@H](c3ccccc3)[C@@H](c3ccccc3)N2[C@@H](c2ccc(OCCOC(=O)[C@H]3C[C@H]4C(=O)NCC(=O)N4[C@H]3c3ccc(O)cc3)cc2)[C@]12C(=O)Nc1ccc(I)cc12 0.47
CC#CCO[Si](C#CCCCCCC)(C(C)C)C(C)C -0.0013
CC(c1ccccc1)C(O)C1C=CC2C(=O)N(c3ccccc3)C(=O)C2N1Nc1ccc(C#N)cc1 (stereo not given) 0.939
O=C1c2ccccc2[C@@]2(Cc3ccccc3N(Cc3ccccc3)C2=O)[C@H](c2ccc(CO)cc2)N1Cc1ccccc1 -0.737
CC(C)CNC(=O)[C@@H]1c2ccccc2C(=O)N(CC23CC4CC(CC(C4)C2)C3)[C@H]1c1ccc(CO)cc1 -0.109

— PubChem BioAssay
